Out of some 3,200 compounds screened, about 300 (9.4%) showed activity. The full list was thinned out, with actives kept by preference. A number with no mark means an inactive call.
Test system: A673/TR/shEF
Assay: cell viability (LOESS-normalised, relative to median of negative controls) (log2 ratio); higher = more viable cells (less compound effect), active = hit call of the paper (over 3 MAD below the median)
Details: treatment time: 72 h
Procedure, shortened: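 For three days, A673/TR/shEF Ewing sarcoma cells in 384-well plates (1,500 per well) were treated with library compounds at two or more concentrations or with DMSO controls, after doxycycline had been added or withheld 24 h beforehand to induce EWS-FLI1 shRNA knockdown. Viability was read by CellTiter-Glo luminescence on an Envision reader. The data were LOESS-corrected per plate, divided by the median of negative controls and log2-transformed.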

[1] = 0.25 µM, library screen: screen1, EWS-FLI1 expression: high (no doxycycline)
[2] = 0.25 µM, library screen: screen1, EWS-FLI1 expression: low (doxycycline-induced shRNA knockdown)
[3] = 0.25 µM, library screen: screen2, EWS-FLI1 expression: high (no doxycycline)
[4] = 0.25 µM, library screen: screen2, EWS-FLI1 expression: low (doxycycline-induced shRNA knockdown)
[5] = 2.5 µM, library screen: screen1, EWS-FLI1 expression: high (no doxycycline)
[6] = 2.5 µM, library screen: screen1, EWS-FLI1 expression: low (doxycycline-induced shRNA knockdown)
[7] = 2.5 µM, library screen: screen2, EWS-FLI1 expression: high (no doxycycline)
[8] = 2.5 µM, library screen: screen2, EWS-FLI1 expression: low (doxycycline-induced shRNA knockdown)

O=c1c(-c2ccc(O)cc2)coc2cc(O)ccc12
cell viability (log2) (0.025 µM, library screen: screen1, EWS-FLI1 expression: high (no doxycycline)): -0.0377 | cell viability (log2) (0.025 µM, library screen: screen1, EWS-FLI1 expression: low (doxycycline-induced shRNA knockdown)): -0.0297 | cell viability (log2) (0.103 µM, library screen: screen3, EWS-FLI1 expression: high (no doxycycline)): 0.0817 | cell viability (log2) (0.103 µM, library screen: screen3, EWS-FLI1 expression: low (doxycycline-induced shRNA knockdown)): 0.0853 | cell viability (log2) [1]: 0.184 | cell viability (log2) [2]: 0.0911 | cell viability (log2) [3]: 0.184 | cell viability (log2) [4]: 0.099 | cell viability (log2) (0.308 µM, library screen: screen3, EWS-FLI1 expression: high (no doxycycline)): 0.12 | cell viability (log2) (0.308 µM, library screen: screen3, EWS-FLI1 expression: low (doxycycline-induced shRNA knockdown)): 0.0897 | cell viability (log2) (0.926 µM, library screen: screen3, EWS-FLI1 expression: high (no doxycycline)): 0.0631 | cell viability (log2) (0.926 µM, library screen: screen3, EWS-FLI1 expression: low (doxycycline-induced shRNA knockdown)): 0.0867 | cell viability (log2) [5]: 0.11 | cell viability (log2) [6]: 0.0867 | cell viability (log2) [7]: 0.118 | cell viability (log2) [8]: 0.117 | cell viability (log2) (2.8 µM, library screen: screen3, EWS-FLI1 expression: high (no doxycycline)): 0.137 | cell viability (log2) (2.8 µM, library screen: screen3, EWS-FLI1 expression: low (doxycycline-induced shRNA knockdown)): 0.123 | cell viability (log2) (8.3 µM, library screen: screen3, EWS-FLI1 expression: high (no doxycycline)): 0.161 | cell viability (log2) (8.3 µM, library screen: screen3, EWS-FLI1 expression: low (doxycycline-induced shRNA knockdown)): 0.0904 | cell viability (log2) (25 µM, library screen: screen1, EWS-FLI1 expression: high (no doxycycline)): 0.0121 | cell viability (log2) (25 µM, library screen: screen1, EWS-FLI1 expression: low (doxycycline-induced shRNA knockdown)): 0.0753 | cell viability (log2) (25 µM, library screen: screen3, EWS-FLI1 expression: high (no doxycycline)): 0.114 | cell viability (log2) (25 µM, library screen: screen3, EWS-FLI1 expression: low (doxycycline-induced shRNA knockdown)): 0.0782

COc1ccc(-c2coc3cc(O)ccc3c2=O)cc1
cell viability (log2) [1]: -0.6 (active) | cell viability (log2) [2]: 0.0672 | cell viability (log2) [5]: 0.234 | cell viability (log2) [6]: 0.103

COc1ccc(-c2coc3cc(OC)ccc3c2=O)cc1
cell viability (log2) [1]: 0.121 | cell viability (log2) [2]: 0.0353 | cell viability (log2) [5]: 0.128 | cell viability (log2) [6]: 0.0908

CSc1nc(N)c2ncn(C3OC(COP(=O)(O)OP(=O)(O)O)C(O)C3O)c2n1 (stereo not drawn)
cell viability (log2) [3]: 0.0889 | cell viability (log2) [4]: 0.0973 | cell viability (log2) [7]: 0.157 | cell viability (log2) [8]: 0.0918

COC(=O)Nc1ccc(S(=O)(=O)N2C(C)CCCC2C)cc1 (stereo not drawn)
cell viability (log2) [1]: 0.0592 | cell viability (log2) [2]: 0.103 | cell viability (log2) [5]: 0.0767 | cell viability (log2) [6]: 0.0829

COc1cc2c(cc1OC)[C@@H]1C(=O)c3ccc4c(c3O[C@@H]1CO2)C=CC(C)(C)O4
cell viability (log2) [1]: -0.591 (active) | cell viability (log2) [2]: -0.253 (active) | cell viability (log2) [5]: -2.11 (active) | cell viability (log2) [6]: -0.84 (active)

COc1cc(C2NC(=S)NC(C)=C2C(=O)Nc2cccc(Cl)c2)cc(OC)c1OC (stereo not drawn)
cell viability (log2) [1]: 0.123 | cell viability (log2) [2]: 0.0893 | cell viability (log2) [5]: 0.204 | cell viability (log2) [6]: 0.0553

CC(=O)O[C@H]1CC[C@@]2(C)C(C[C@@H](OC(C)=O)[C@@]3(C)C4=CC(=O)OC(c5ccoc5)[C@]4(C)CCC23)C1(C)C (stereo partly drawn)
cell viability (log2) [1]: 0.121 | cell viability (log2) [2]: 0.145 | cell viability (log2) [5]: 0.126 | cell viability (log2) [6]: 0.124

COc1ccc(-c2c(OC)c3c(OC)c4c(cc3oc2=O)OC(C)(C)C=C4)cc1
cell viability (log2) [1]: 0.0786 | cell viability (log2) [2]: 0.00334 | cell viability (log2) [5]: 0.211 | cell viability (log2) [6]: 0.00828

COc1cc(C(=O)N2CCOCC2)c([N+](=O)[O-])cc1OC
cell viability (log2) [1]: 0.0993 | cell viability (log2) [2]: 0.0316 | cell viability (log2) [5]: 0.0928 | cell viability (log2) [6]: -0.0159

COc1cc2c(cc1-c1coc3c4c(c(OC)cc3c1=O)OC(C)(C)C=C4)OCO2
cell viability (log2) [1]: 0.082 | cell viability (log2) [2]: 0.0865 | cell viability (log2) [5]: 0.173 | cell viability (log2) [6]: 0.0953

CC(=O)O[C@H]1C[C@@H](OC(C)=O)C(C)(C)C2C[C@@H](OC(C)=O)[C@@]3(C)C4=CC(=O)O[C@@H](c5ccoc5)[C@]4(C)CCC3[C@]21C (stereo partly drawn)
cell viability (log2) [1]: 0.0506 | cell viability (log2) [2]: 0.0595 | cell viability (log2) [5]: -0.853 (active) | cell viability (log2) [6]: -0.345 (active)

COc1c(CC(=O)c2cc3c(cc2O)OC(C)(C)C(O)C3)ccc2c1C=CC(C)(C)O2 (stereo not drawn)
cell viability (log2) [1]: 0.0608 | cell viability (log2) [2]: -0.00504 | cell viability (log2) [5]: 0.0765 | cell viability (log2) [6]: 0.0703

COc1cc2c(cc1OC)[C@@H]1C(=O)c3c(O)cc4c(c3O[C@@H]1CO2)C=CC(C)(C)O4
cell viability (log2) [1]: -0.205 (active) | cell viability (log2) [2]: -0.261 (active) | cell viability (log2) [5]: -0.213 (active) | cell viability (log2) [6]: -0.138

CCC(C)C(=O)c1c(O)c(C)c2oc3c(C)c(O)c(C(=O)C(C)CC)c(O)c3c2c1O (stereo not drawn)
cell viability (log2) [1]: 0.0233 | cell viability (log2) [2]: 0.116 | cell viability (log2) [5]: -0.592 (active) | cell viability (log2) [6]: -0.0271

CCSc1nnc(-c2ccc([N+](=O)[O-])cc2)n1-c1ccccc1
cell viability (log2) [1]: 0.0862 | cell viability (log2) [2]: 0.0888 | cell viability (log2) [5]: 0.0629 | cell viability (log2) [6]: 0.153

CC(=O)c1c(O)c(C)c(O)c2c1oc1c(C(C)=O)c(O)c(C)c(O)c12
cell viability (log2) [1]: 0.0278 | cell viability (log2) [2]: -0.0408 | cell viability (log2) [5]: 0.0533 | cell viability (log2) [6]: 0.172

CC1(C)COC(CC(=O)O)CN1 (stereo not drawn)
cell viability (log2) [1]: 0.11 | cell viability (log2) [2]: 0.00312 | cell viability (log2) [5]: 0.108 | cell viability (log2) [6]: 0.0408

CCCCCCCCCCCCCCCCCC(=O)OC[C@H](COP(=O)(O)OCC(O)COP(=O)(O)OC[C@@H](COC(=O)CCCCCCCCCCCCCCCCC)OC(=O)CCCCCCCCCCCCCCCCC)OC(=O)CCCCCCCCCCCCCCCCC (stereo partly drawn)
cell viability (log2) [1]: 0.0223 | cell viability (log2) [2]: 0.0715 | cell viability (log2) [5]: 0.128 | cell viability (log2) [6]: 0.138

C[C@@H]1CC[C@@]23CCC4(C)[C@@](C=CC5[C@@]6(C)CCC(=O)C(C)(C)C6CC[C@]54C)(OC2=O)C3[C@H]1C (stereo partly drawn)
cell viability (log2) [1]: 0.12 | cell viability (log2) [2]: 0.0225 | cell viability (log2) [5]: 0.0629 | cell viability (log2) [6]: 0.0141

COc1ccc(OC)c(C2NC(=O)NC(C)=C2C(=O)Nc2ccccc2Cl)c1 (stereo not drawn)
cell viability (log2) [1]: 0.0793 | cell viability (log2) [2]: 0.107 | cell viability (log2) [5]: 0.0921 | cell viability (log2) [6]: 0.116

CCN(CCCc1ccccc1)CCCc1ccccc1
cell viability (log2) [1]: 0.0709 | cell viability (log2) [2]: 0.129 | cell viability (log2) [5]: 0.11 | cell viability (log2) [6]: 0.151
